# Data: article PMC11062922 (Nature Chemical Biology, 2023)
# Key:
# Set-up in all cases: species or system human, MV4-11 + K-562 + COLO205 + SK-N-BE2 + OVCAR-8
# PKM = conditions: read-out: apparent Kd; compound concentrations: 100 nM and 1000 nM (sheet 'Samples'), CATDS: 1; n = 1
# PIP4K2C = conditions: read-out: apparent Kd; compound concentrations: 100 nM and 1000 nM (sheet 'Samples'), CATDS: 1; n = 1
# PRKG1 = conditions: read-out: apparent Kd; compound concentrations:100 nM and 1000 nM (sheet 'Samples'); n = 1
# PRKX;PRKY = conditions: read-out: apparent Kd; compound concentrations: 100 nM and 1000 nM (sheet 'Samples'), CATDS: 0.167379705383528; n = 1
# STK10 = conditions: read-out: apparent Kd; compound concentrations: 100 nM and 1000 nM (sheet 'Samples'), CATDS: 0.394091035560725; n = 1
# PRKAG1 = conditions: read-out: apparent Kd; compound concentrations:100 nM and 1000 nM (sheet 'Samples'); n = 1
# PRKAG2 = conditions: read-out: apparent Kd; compound concentrations:100 nM and 1000 nM (sheet 'Samples'); n = 1
# PRKCQ = conditions: read-out: apparent Kd; compound concentrations: 100 nM and 1000 nM (sheet 'Samples'), CATDS: 1; n = 1
# PRKCZ = conditions: read-out: apparent Kd; compound concentrations:100 nM and 1000 nM (sheet 'Samples'); n = 1
# RABL3 = conditions: read-out: apparent Kd; compound concentrations:100 nM and 1000 nM (sheet 'Samples'); n = 1
# TGFBR1 = conditions: read-out: apparent Kd; compound concentrations:100 nM and 1000 nM (sheet 'Samples'); n = 1
# TNIK = conditions: read-out: apparent Kd; compound concentrations:100 nM and 1000 nM (sheet 'Samples'); n = 1
# PTK2 = conditions: read-out: apparent Kd; compound concentrations: 100 nM and 1000 nM (sheet 'Samples'), CATDS: 1; n = 1
# RAB5C = conditions: read-out: apparent Kd; compound concentrations: 100 nM and 1000 nM (sheet 'Samples'), CATDS: 1; n = 1
# RET = conditions: read-out: apparent Kd; compound concentrations:100 nM and 1000 nM (sheet 'Samples'); n = 1
# RIPK2 = conditions: read-out: apparent Kd; compound concentrations: 100 nM and 1000 nM (sheet 'Samples'), CATDS: 0.62079920866718596; n = 1
# RIPK3 = conditions: read-out: apparent Kd; compound concentrations: 100 nM and 1000 nM (sheet 'Samples'), CATDS: 0.41855483652365999; n = 1
# SIK2 = conditions: read-out: apparent Kd; compound concentrations: 100 nM and 1000 nM (sheet 'Samples'), CATDS: 1; n = 1
# SMC2 = conditions: read-out: apparent Kd; compound concentrations: 100 nM and 1000 nM (sheet 'Samples'), CATDS: 0.46661242360410599; n = 1
# SMC4 = conditions: read-out: apparent Kd; compound concentrations: 100 nM and 1000 nM (sheet 'Samples'), CATDS: 0.57123951593094102; n = 1
smiles,measurement,setting,value
Cn1cc(C2=C(c3cn(C)c4ccc(OCc5ccccc5)cc34)C(=O)NC2=O)c2ccccc21 [RO0317432-000],potency estimated from few doses,PKM,1.86 µM
COc1cc(Nc2nccc(N3CCC(NC(=O)C(C)c4ccc(Cl)cc4)C3)n2)cc(OC)c1OC (centres unmarked) [GSK1379757A],potency estimated from few doses,PIP4K2C,1.64 µM
CCn1c(-c2nonc2N)nc2cnc(Oc3cccc(NC(=O)c4ccc(N(C)C)cc4)c3)cc21 [GSK248233A],potency estimated from few doses,PRKG1,0.227 µM
CC1=C(C(=O)Nc2cc3cn[nH]c3cc2F)C(c2ccc(C(F)(F)F)cc2)CC(=O)N1 (centres unmarked) [GSK429286A],potency estimated from few doses,PRKX;PRKY,2 µM
COc1cc2ncn(-c3cc(OCC4CCCO4)c(C(N)=O)s3)c2cc1OC (centres unmarked) [GSK204607A],potency estimated from few doses,STK10,0.614 µM
COc1ccccc1-c1ccc2c(NC(=O)C3CC3)n[nH]c2n1 [SB-711239],potency estimated from few doses,PRKAG1,1.19 µM
same,potency estimated from few doses,PRKAG2,1.27 µM
CO/N=C(\c1ccccc1)c1cnn(-c2ccccc2)c1N [RO1163374-000],potency estimated from few doses,PRKCQ,2.21 µM
O=C(Nc1n[nH]c2cc(-c3cccs3)ccc12)C1CC1 [SB-731284],potency estimated from few doses,PRKCZ,1.85 µM
Cc1cccc(-c2n[nH]cc2-c2ccc3ncccc3n2)n1 [GW786460X],potency estimated from few doses,RABL3,1.26 µM
same,potency estimated from few doses,TGFBR1,0.00139 µM
same,potency estimated from few doses,TNIK,1.72 µM
COc1cc2c(cc1Nc1nc(Nc3cccc(F)c3C(N)=O)c3cc[nH]c3n1)N(C(=O)CN1CCN(C(C)C)CC1)CC2 [GSK1751853A],potency estimated from few doses,PTK2,1.21 µM
Fc1ccc(-c2c(-c3ccncc3)n(CCN3CCOCC3)c3cccnc23)cc1 [RO1154507-000],potency estimated from few doses,RAB5C,0.223 µM
Cl.O=C(Nc1ccc(Oc2ccc3[nH]c(NC(=O)c4ccccc4)nc3c2)cc1)Nc1cc(C(F)(F)F)ccc1F [GW709042A],potency estimated from few doses,RET,1.42 µM
c1ccc(Oc2ccc(Nc3ccnc4ccc(-c5ccccn5)cc34)cc2)cc1 [GW407034X],potency estimated from few doses,RIPK2,0.189 µM
same,potency estimated from few doses,RIPK3,0.429 µM
NS(=O)(=O)c1cccc(-c2cc3ccncc3cc2OCc2ccccc2)c1 [GSK980961A],potency estimated from few doses,SIK2,1.6 µM
N#Cc1ccc(C(=O)c2cnn(-c3ccc(F)cc3)c2N)cc1 [RO1153198-000],potency estimated from few doses,SMC2,2.04 µM
CCCNC(=O)Nc1ccc(N(C)c2ccnc(NC3CC3)n2)cc1 [GW818933X],potency estimated from few doses,SMC4,1.12 µM
